According to the supplement of paper PMC10849652:
About 7,900 targets were measured; listed, in parts, are those with a hit and a random draw of the rest. About 0.6% of all pairs of compound and target were hits.

Legend:
Assay in all cases: log2 fold change, soluble protein after heating vs DMSO (PISA); higher = thermal stabilisation; K562 cells, 10 uM, 30 min; active = over 0.2 and 3.5 SD of the protein, either way, in both replicates (recomputed)
[1] = compound: C=CC(=O)N1CCC[C@@H](n2nc(-c3ccc(Oc4ccccc4)cc3)c3c(N)ncnc32)C1 [ibrutinib]
Procedure, shortened: (§1)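 Aliquots of K562 cells (2×10^6 cells/mL) treated with 10 μM compound for 30 min were heated for 3 min over 48°C-58°C. After pooling and extraction in PBS with 0.5% NP-40 at 4°C, soluble protein from a 21,000xg, 90 min spin was quantified by TMTpro 16plex LC-MS/MS with channel sums equalised. Thermal stability is expressed against control samples, from duplicates, as a log2 fold change.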

[2] = compound: CC(=O)c1cnc2ccc(-c3cc(Cl)c(O)c(Cl)c3)nc2c1N[C@H]1CC[C@H](CN(C)C)CC1
Procedure, shortened: as §1

[3] = compound: CC(C)(C)Cn1c(N)nc2ccc(-c3[nH]c(C(C)(C)C)nc3-c3ccc(F)cc3)nc21 [ralimetinib]
Procedure, shortened: as §1

[4] = compound: CC(C)(O)CC(=O)NCCn1ccc2ncnc(Nc3ccc(Oc4cccc(C(F)(F)F)c4)c(Cl)c3)c21
Procedure, shortened: as §1

[5] = compound: CC(C)C1=C2N=C(C=C(N2N=C1)NCC3=CC=CC=C3)NCCCCCCN
Procedure, shortened: as §1

[6] = compound: CC(C)C[C@@H](C=O)NC(=O)[C@H](CC(C)C)NC(=O)[C@H](CC(C)C)NC(=O)OCc1ccccc1
Procedure, shortened: as §1

[7] = compound: CC1=C(C(CC(=O)N1)C2=CC=C(C=C2)C(F)(F)F)C(=O)NC3=C(C=C4C(=C3)C=NN4)F
Procedure, shortened: as §1

[8] = compound: CC1=C(C2=C(C=C1)C(=O)C3=CC=CC=C3N2CCCN)C
Procedure, shortened: as §1

[9] = compound: CC1=C(C=C(C=C1)NC(=O)C2=CC(=CC=C2)C(C)(C)C#N)NC3=CC4=C(C=C3)N=CN(C4=O)C
Procedure, shortened: as §1

[10] = compound: CC1=C(C=C(C=C1)NC(=O)C2=CC(=CC=C2)N(C)C)NC(=O)C3=CC=C(C=C3)O
Procedure, shortened: as §1

[11] = compound: CC1=CC=C(C=C1)SC2=C3C=C(SC3=CN=C2)C(=O)N
Procedure, shortened: as §1

[12] = compound: CCCCN(Cc1ccc(C(=O)NO)cc1)C(=O)Nc1ccccc1 [Nexturastat A]
Procedure, shortened: as §1

[13] = compound: CCCS(=O)(=O)Nc1ccc(F)c(C(=O)c2c[nH]c3ncc(-c4ccc(Cl)cc4)cc23)c1F [vemurafenib]
Procedure, shortened: as §1

[14] = compound: CCCS(=O)(=O)Nc1ccc(F)c(C(=O)c2c[nH]c3ncc(Cl)cc23)c1F
Procedure, shortened: as §1

[15] = compound: CCCc1cc(C)[nH]c(=O)c1CNC(=O)c1cc(-c2ccnc(N3CCN(C)CC3)c2)cc2c1cnn2C(C)C
Procedure, shortened: as §1

[16] = compound: CCN(CC)Cc1ccc2cc(COC(=O)Nc3ccc(C(=O)NO)cc3)ccc2c1 [givinostat]
Procedure, shortened: as §1

[17] = compound: CCN(CCCOc1ccc2c(Nc3cc(CC(=O)Nc4cccc(F)c4)[nH]n3)ncnc2c1)CCOP(=O)(O)O [barasertib]
Procedure, shortened: as §1

[18] = compound: C1COCCN1CCN2C3=CC=CC=C3N=C2NC(=O)C4=CC(=CC=C4)[N+](=O)[O-] [IRAK-1-4 Inhibitor I]
Procedure, shortened: as §1

[19] = compound: CC(C)N(C[C@H]1O[C@@H](n2cnc3c(N)ncnc32)[C@H](O)[C@@H]1O)[C@H]1C[C@@H](CCc2nc3cc(C(C)(C)C)ccc3[nH]2)C1 [pinometostat]
Procedure, shortened: as §1

[20] = compound: CC1=NC(=CC=C1)C2=C(N=C(N2)C(C)(C)C)C3=CC4=NC=CN=C4C=C3
Procedure, shortened: as §1

Measured: log2 fold change

SMIM20 isoform 2 (UniProt Q8N5G0)
Chain of UniProt Q8N5G0 (Q8N5G0 whole entry, looked up): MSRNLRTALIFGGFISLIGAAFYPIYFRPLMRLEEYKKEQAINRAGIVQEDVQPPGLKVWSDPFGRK
inactive: [1] -0.01 | [2] -0.023 | [3] -0.056 | [4] -0.061 | [5] 0.024 | [6] 0.006 | [7] 0.05 | [8] -0.058 | [9] 0.01 | [10] 0.008 | [11] -0.052 | [12] 0.006 | [13] 0.148 | [14] -0.059 | [15] -0.024 | [16] -0.102 | [17] -0.026

SLC35F6 (UniProt Q8N357)
Chain of UniProt Q8N357 (Q8N357 whole entry, looked up): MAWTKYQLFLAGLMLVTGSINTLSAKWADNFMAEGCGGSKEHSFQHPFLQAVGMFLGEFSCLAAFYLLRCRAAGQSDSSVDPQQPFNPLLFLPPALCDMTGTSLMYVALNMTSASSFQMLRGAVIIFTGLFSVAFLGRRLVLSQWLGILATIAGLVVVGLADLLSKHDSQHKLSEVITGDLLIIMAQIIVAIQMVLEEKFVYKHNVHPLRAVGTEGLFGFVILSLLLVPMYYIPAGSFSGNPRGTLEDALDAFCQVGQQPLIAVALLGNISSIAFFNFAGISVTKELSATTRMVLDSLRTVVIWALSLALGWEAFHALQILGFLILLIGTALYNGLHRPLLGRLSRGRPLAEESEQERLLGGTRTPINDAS
inactive: [1] -0.002 | [2] -0.016 | [3] -0.18 | [4] 0.061 | [5] -0.22 | [6] 0.319 | [7] -0.177 | [8] 0.078 | [9] -0.041 | [10] -0.166 | [11] 0.001 | [12] -0.065 | [13] -0.168 | [14] -0.055 | [15] -0.066 | [16] 0.129 | [17] 0.045

SMARCB1 (UniProt Q12824)
Chain of UniProt Q12824 (Q12824 whole entry, looked up): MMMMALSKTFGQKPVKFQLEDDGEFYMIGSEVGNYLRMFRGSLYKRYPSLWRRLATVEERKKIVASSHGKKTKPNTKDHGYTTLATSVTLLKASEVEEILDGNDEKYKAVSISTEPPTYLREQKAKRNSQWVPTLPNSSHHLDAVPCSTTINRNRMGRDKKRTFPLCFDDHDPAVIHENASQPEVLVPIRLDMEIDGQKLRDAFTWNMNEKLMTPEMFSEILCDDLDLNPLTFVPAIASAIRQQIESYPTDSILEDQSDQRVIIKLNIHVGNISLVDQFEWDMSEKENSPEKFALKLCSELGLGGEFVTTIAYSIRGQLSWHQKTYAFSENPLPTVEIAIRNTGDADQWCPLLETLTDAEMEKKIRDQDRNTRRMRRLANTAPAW
inactive: [18] -0.082 | [19] 0.179 | [8] -0.031 | [9] 0.188 | [20] 0.101 | [13] 0.065

TK1 (UniProt K7ERV3)
inactive: [1] -0.033 | [2] -0.071 | [3] -0.025 | [4] -0.122 | [6] 0.078 | [7] 0.004 | [8] -0.037 | [9] -0.185 | [10] -0.055 | [11] -0.273 | [12] -0.178 | [13] -0.077 | [14] -0.009 | [15] -0.149 | [17] 0.088

STK11IP (UniProt Q8N1F8)
Chain of UniProt Q8N1F8 (Q8N1F8 whole entry, looked up): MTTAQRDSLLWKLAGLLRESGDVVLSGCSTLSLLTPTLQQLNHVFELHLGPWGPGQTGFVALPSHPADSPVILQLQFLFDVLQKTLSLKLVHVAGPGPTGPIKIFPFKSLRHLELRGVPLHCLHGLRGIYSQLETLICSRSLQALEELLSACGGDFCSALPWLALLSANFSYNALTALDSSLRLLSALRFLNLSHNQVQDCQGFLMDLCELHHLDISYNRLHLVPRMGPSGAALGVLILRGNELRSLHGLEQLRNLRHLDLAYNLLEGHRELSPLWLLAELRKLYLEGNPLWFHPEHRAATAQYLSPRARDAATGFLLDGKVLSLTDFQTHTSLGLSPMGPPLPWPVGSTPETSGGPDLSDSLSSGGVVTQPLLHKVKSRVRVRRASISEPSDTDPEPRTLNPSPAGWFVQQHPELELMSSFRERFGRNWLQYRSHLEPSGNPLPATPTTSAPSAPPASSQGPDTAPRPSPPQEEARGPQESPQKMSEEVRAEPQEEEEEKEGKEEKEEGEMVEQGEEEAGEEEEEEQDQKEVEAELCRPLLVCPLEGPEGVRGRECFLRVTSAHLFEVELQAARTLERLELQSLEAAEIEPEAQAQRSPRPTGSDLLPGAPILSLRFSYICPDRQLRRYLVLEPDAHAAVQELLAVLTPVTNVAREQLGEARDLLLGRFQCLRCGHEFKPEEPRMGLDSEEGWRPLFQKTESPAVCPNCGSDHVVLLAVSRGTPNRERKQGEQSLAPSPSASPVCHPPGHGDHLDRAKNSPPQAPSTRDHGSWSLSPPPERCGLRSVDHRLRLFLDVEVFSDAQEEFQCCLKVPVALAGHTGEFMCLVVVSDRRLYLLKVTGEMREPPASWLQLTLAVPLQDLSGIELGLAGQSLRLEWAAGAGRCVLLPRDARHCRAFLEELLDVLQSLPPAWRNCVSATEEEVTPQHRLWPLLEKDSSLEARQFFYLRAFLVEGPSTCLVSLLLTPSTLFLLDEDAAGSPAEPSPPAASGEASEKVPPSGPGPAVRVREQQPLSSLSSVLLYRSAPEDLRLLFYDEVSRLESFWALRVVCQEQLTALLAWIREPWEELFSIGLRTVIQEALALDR
inactive: [18] -0.248 | [1] 0.027 | [2] -0.02 | [4] -0.131 | [19] 0.168 | [7] 0.1 | [8] -0.183 | [9] 0.095 | [11] 0.038 | [20] -0.071 | [12] 0.118 | [13] -0.159 | [14] 0.061 | [15] 0.063 | [16] -0.017 | [17] 0.008
active: [5] -0.932

TAOK2 (UniProt Q9UL54)
Chain of UniProt Q9UL54 (Q9UL54 whole entry, looked up): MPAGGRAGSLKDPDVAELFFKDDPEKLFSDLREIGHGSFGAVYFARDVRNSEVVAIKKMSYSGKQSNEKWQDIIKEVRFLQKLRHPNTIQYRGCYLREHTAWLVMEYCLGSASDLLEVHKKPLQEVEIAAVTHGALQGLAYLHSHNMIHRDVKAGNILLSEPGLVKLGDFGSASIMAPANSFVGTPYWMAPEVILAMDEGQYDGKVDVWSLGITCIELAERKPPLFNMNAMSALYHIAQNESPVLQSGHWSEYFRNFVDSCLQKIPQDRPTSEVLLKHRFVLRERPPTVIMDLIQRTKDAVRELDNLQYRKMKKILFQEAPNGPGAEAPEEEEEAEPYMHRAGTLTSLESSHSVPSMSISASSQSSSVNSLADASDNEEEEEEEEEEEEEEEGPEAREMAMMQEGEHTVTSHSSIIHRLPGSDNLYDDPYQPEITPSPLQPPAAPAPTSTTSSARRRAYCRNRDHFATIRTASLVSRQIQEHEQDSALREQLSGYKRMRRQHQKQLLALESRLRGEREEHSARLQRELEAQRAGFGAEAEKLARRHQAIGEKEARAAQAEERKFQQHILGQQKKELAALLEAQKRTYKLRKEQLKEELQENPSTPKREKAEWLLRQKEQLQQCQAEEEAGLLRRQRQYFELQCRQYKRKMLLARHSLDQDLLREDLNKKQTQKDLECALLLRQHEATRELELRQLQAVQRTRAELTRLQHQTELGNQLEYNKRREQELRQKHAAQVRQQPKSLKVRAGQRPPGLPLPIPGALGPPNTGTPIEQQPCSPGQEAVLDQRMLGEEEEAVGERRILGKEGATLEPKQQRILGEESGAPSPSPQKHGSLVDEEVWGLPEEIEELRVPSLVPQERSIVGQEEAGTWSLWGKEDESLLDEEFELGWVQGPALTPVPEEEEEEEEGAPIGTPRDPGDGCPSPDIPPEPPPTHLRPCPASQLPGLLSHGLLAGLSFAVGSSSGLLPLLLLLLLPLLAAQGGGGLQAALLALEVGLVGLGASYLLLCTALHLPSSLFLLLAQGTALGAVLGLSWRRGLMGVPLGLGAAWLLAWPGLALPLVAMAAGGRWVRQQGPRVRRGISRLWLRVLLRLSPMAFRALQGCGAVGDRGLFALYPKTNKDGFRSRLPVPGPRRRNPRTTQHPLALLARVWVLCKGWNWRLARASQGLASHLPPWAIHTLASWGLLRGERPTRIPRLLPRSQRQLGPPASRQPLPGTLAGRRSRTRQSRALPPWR
inactive: [18] -0.132 | [3] 0.09 | [4] -0.041 | [5] 0.083 | [6] 0.001 | [19] 0.031 | [7] -0.044 | [8] 0.127 | [10] 0.024 | [11] 0.062 | [20] 0.08 | [14] 0.051 | [15] 0.007 | [16] -0.363
active: [12] 0.487

SUPT5H isoform 2 (UniProt O00267)
inactive: [13] 0.232

TBC1D2 (UniProt Q9BYX2)
Chain of UniProt Q9BYX2 (Q9BYX2 whole entry, looked up): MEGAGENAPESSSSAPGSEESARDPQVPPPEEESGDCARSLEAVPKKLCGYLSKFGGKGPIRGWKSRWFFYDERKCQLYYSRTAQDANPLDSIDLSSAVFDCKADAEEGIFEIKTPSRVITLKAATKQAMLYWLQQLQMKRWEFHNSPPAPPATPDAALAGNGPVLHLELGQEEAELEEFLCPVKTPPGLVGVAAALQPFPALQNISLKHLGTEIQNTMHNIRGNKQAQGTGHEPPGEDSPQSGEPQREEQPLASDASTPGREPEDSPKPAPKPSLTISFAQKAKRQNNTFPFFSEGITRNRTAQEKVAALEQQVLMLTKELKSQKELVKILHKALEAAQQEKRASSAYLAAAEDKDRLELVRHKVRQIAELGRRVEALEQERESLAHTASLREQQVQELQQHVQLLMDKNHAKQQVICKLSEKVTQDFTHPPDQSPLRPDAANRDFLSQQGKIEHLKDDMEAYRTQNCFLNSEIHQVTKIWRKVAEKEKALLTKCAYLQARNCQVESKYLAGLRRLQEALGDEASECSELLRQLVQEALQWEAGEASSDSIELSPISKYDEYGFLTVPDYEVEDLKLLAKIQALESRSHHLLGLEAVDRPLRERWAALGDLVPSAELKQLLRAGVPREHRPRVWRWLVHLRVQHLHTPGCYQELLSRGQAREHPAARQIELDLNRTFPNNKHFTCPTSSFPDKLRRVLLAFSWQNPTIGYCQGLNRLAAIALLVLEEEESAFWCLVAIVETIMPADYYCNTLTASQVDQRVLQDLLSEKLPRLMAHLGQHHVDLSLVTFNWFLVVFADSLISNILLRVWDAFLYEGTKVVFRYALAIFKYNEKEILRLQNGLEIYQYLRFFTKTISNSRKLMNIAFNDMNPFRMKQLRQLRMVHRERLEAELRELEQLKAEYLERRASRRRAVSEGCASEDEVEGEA
active: [12] 0.618
inactive: [2] -0.208 | [4] 0.007 | [15] 0.11

SNX2 isoform 2 (UniProt O60749)
Chain of UniProt O60749 (O60749 whole entry, looked up): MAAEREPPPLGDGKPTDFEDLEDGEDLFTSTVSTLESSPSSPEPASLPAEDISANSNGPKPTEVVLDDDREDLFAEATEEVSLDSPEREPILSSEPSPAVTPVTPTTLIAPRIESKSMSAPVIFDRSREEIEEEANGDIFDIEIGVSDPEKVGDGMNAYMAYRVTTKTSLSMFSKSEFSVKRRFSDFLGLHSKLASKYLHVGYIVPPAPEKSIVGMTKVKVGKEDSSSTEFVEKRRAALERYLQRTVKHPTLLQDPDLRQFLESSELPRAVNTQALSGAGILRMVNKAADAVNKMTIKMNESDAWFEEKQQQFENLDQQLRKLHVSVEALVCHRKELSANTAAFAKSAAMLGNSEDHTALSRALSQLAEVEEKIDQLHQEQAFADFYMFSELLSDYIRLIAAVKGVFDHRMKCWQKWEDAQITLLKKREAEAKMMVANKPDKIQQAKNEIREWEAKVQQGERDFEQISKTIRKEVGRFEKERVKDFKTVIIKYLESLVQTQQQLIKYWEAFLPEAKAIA
inactive: [18] 0.091 | [1] 0.151 | [2] -0.039 | [4] -0.377 | [19] -0.094 | [9] 0 | [11] -0.003 | [20] -0.039 | [12] 0.484 | [13] -0.026 | [14] -0.144 | [17] -0.054

SLC39A1 (UniProt Q9NY26)
active: [5] -1.06
inactive: [16] -0.157

SSB (UniProt E7ERC4)
inactive: [13] 0.264 | [15] 0.283

TDP1 (UniProt Q9NUW8)
inactive: [5] 0.156 | [16] 0.112

TENT5C (UniProt Q5VWP2)
Chain of UniProt Q5VWP2 (Q5VWP2 whole entry, looked up): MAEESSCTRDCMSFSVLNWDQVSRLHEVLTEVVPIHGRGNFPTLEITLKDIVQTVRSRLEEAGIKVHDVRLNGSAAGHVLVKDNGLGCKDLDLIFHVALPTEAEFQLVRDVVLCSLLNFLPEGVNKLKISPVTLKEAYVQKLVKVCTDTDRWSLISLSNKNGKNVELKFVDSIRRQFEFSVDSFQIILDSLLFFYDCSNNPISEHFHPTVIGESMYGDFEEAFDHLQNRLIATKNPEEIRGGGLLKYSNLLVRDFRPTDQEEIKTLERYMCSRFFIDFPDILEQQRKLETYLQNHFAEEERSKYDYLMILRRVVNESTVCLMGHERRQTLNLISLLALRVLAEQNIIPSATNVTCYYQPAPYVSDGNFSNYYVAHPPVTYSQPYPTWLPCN
inactive: [18] 0.136 | [1] 0.008 | [3] -0.119 | [5] 0.18 | [6] 0.03 | [19] -0.028 | [7] -0.018 | [8] -0.014 | [9] -0.011 | [10] 0.037 | [11] -0.019 | [20] 0.088 | [13] 0.097 | [14] 0.005 | [15] -0.137 | [16] 0.014 | [17] 0.01
